# Methyltransferases = Primary Screen for Target Class Profiling of Small Molecule Inhibitors of Methyltransferases; purified enzyme, MTase-Glo SAH luminescence; active compounds read low; calls only at 40 µM; 25,000 compounds, 3.9% hits; AID 1745853, 2022; call rule not given here
#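 Each enzyme was assayed with SAM and its substrate. SAH formation detected by MTase-Glo luminescence; single-point 40 uM screen[…].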
# Numbers without * were called inactive; i = inactive; + = active, no number; ! = a repeat was not active. Only a selection was taken, and hits are over-represented in it overall. On the % scale 0 is the no-effect control and ±100 the full control effect.
SMILES,Methyltransferases
Cn1ccc2cc3c(cc21)CCN3C(=O)Nc1cccnc1,+
COc1ccc(NC(=O)/C=C/c2ccc(Cl)cc2)cc1,+
O=C(O)/C=C/c1ccc(O)c(O)c1,i
CC(C)c1nc2c(NC(=O)Nc3cccc(Cl)c3)cccn2n1,i
COc1ccc(CCNC(=O)c2cc3n(n2)CC(C)(C(=O)NCc2ccc(F)cc2)N(C)C3=O)cc1OC (stereo unspecified),i
COc1ccccc1N1CCN(C(=O)Cn2c(=O)n3nc(-c4ccccc4)nc3c3ccccc32)CC1,i
O=C(O)c1cccc(CN2C(=O)/C(=C(\c3ccccc3)c3ccc(Cl)cc3)c3ccccc32)c1,+
COCCCN1C(=O)c2cc(-c3ccc(C(C)C)cc3)nn2CC1(C)C(=O)NC1CCCCC1 (stereo unspecified),i
CCc1ccc(CNC(=O)c2cc3n(n2)CC(C)(C(=O)NCc2ccc(C)cc2)N(C)C3=O)cc1 (stereo unspecified),i
O=C(Cn1ccc2cc(S(=O)(=O)N3CCCCC3)ccc21)NCC1CCCO1 (stereo unspecified),i
O=C(NCc1cccc(Cl)c1)c1sc(=S)n2c1[nH]c(=O)c1cc3c(cc12)OCO3,+
CCC(C)NC(=O)c1ccc2c(=O)n(C)c3nn(CC(=O)Nc4ccccc4Cl)c(=O)n3c2c1 (stereo unspecified),i
CN(C)Cc1nnc(C2CC(NC(=O)Cc3c(F)cccc3Cl)C2)n1C (stereo unspecified),i
Cc1cccc(NC(=O)Cn2c(=O)oc3cc(S(=O)(=O)NCc4ccccc4)ccc32)c1,i
COc1ccc(NC(=O)N2CCc3c2ccc2ccccc32)cc1N1CCN(C)CC1,i
COc1cccc(CNC(=O)c2ncn3c2C(=O)N(C2CC2)C(C)(C(=O)NCc2ccccc2Cl)C3)c1 (stereo unspecified),i
CC1(C(=O)NCc2ccccc2)Cn2c(ccc2-c2ccco2)C(=O)N1c1ccc(Br)cc1 (stereo unspecified),i
O=C(Cn1ccc2cc(S(=O)(=O)N3CCCC3)ccc21)NCc1cccc(Cl)c1,i
COc1ccc(-c2nnc3n(Cc4ccc(C)cc4)c(=O)c4ccccc4n23)c(O)c1,i
Cc1cn(-c2cc(NC(=O)c3ccc(C)c(Nc4nccc(-c5cnccn5)n4)c3)cc(C(F)(F)F)c2)cn1,i
c1nc(NC2CCCCCC2)c2cc(CNC[C@H]3CCCO3)sc2n1,i
COc1cc2ncnc(Nc3ccc(F)c(Cl)c3)c2cc1OCCCN1CCOCC1,+
CC1CCN(S(=O)(=O)c2ccc3c(ccn3CCC(=O)N3CCN(c4ccccc4)CC3)c2)CC1,i
Cn1cc(-c2ccc3ncc(Cc4ccc5ncccc5c4)n3n2)cn1,i
COc1cccc(CNC(=O)CCc2nnc3n(CCc4ccccc4)c(=O)c4ccccc4n23)c1,i
SMILES,Methyltransferases
CC1(C)CC[C@]2(C(=O)O)CC[C@]3(C)C(=CCC4[C@@]5(C)C[C@@H](O)[C@H](O)[C@@](C)(CO)C5CC[C@]43C)C2C1 (stereo partly specified),i
COc1ccccc1NC(=O)CSc1nnc2n(C)c(=O)c3ccc(C(=O)NC4CCCC4)cc3n12,i
CC1=CC(=O)CC(C)(C)C1/C=C/C(C)O[C@@H]1O[C@H](CO)[C@@H](O)[C@H](O)[C@H]1O[C@@H]1OC[C@](O)(CO)[C@H]1O (stereo partly specified),i
COc1cc(N2CCC(N)CC2)ccc1Nc1ncc(Cl)c(-c2c[nH]c3ccccc23)n1,+
C=C1CC/C=C(/CO)C(=O)C[C@@H]2[C@@H]1C[C@@]2(C)COC(C)=O,+
CCCc1cc2c(N3CCN(C4=NCC(C)(C)S4)CC3)ncnc2s1,+
CC1(C(=O)NCc2ccc(Cl)cc2)Cn2c(ccc2-c2ccco2)C(=O)N1CCC1=CCCCC1 (stereo unspecified),i
Cc1ccc(Cn2c(=O)c3ccc(C(=O)NC(C)C)cc3n3c(SCC(=O)NC(C)C)nnc23)cc1,i
O=C1NC(=O)C(c2c[nH]c3ccccc23)=C1c1c[nH]c2ccccc12,+
CNS(=O)(=O)CCc1ccc2[nH]cc(C3CCN(C)CC3)c2c1,i
CCOc1ccc(C(=O)Cn2nc3n(C(C)C)c(=O)c4ccc(C(=O)NC(C)CC)cc4n3c2=O)cc1 (stereo unspecified),i
O=C(CCc1nnc2n(CCc3ccccc3)c(=O)c3ccccc3n12)N1CCC(N2CCCCC2)CC1,+
Cn1c(=O)n([C@H]2CCCN(S(=O)(=O)c3ccc4c(c3)OCCO4)C2)c2ncccc21,i
CCc1cc2c(cc3n2CC(C)(C(=O)NC2CCCCC2)N(Cc2cccs2)C3=O)s1 (stereo unspecified),i
Cc1ccc(Cn2c(=O)c3ccc(C(=O)NCC(C)C)cc3n3c(=O)n(C)nc23)cc1,i
CCC(C)NC(=O)c1ccc2c(=O)n(C)c3nnc(SCc4ccccc4C)n3c2c1 (stereo unspecified),i
CNCCCN1c2ccccc2CCc2ccccc21,i
CN(C)c1ccc(NC(=O)NS(=O)(=O)c2ccc(Cl)cc2)cc1,+
CC1(C(=O)NC2CCCCCCC2)Cn2c(ccc2-c2ccco2)C(=O)N1Cc1cccc(Cl)c1 (stereo unspecified),i
CCCn1c(=O)c2ccc(C(=O)NC3CCCC3)cc2n2c(=O)n(CC(=O)NCc3ccccc3)nc12,i
CC(C)(C)c1nn2c(SCC(=O)Nc3cccc(F)c3)nnc2[nH]c1=O,i
CCCCN1C(=O)c2cc3ccccc3n2CC1(C)C(=O)NC1CCCC1 (stereo unspecified),i
CCCCN1C(=O)c2cc(C(=O)Nc3ccc(F)cc3)nn2CC1(C)C(=O)NC1CCCC1 (stereo unspecified),i
COc1cc2c(CCNC(C)=O)c[nH]c2cc1O,+
COc1cccc(C(=O)Cn2nc3n(C(C)C)c(=O)c4ccc(C(=O)NC5CCCCC5)cc4n3c2=O)c1,i
CCN(CC)Cc1ccc2cc(COC(=O)Nc3ccc(C(=O)NO)cc3)ccc2c1,+!
CC(C)NC(=O)c1ccc2c(=O)n(C(C)C)c3nn(CC(=O)NC4CCCCC4)c(=O)n3c2c1,i
Cc1ccc(Nc2ccn3c(=O)n(CC(=O)Nc4ccc(F)c(F)c4)nc3n2)cc1,i
Cc1ccc(NC(=O)Cn2nc3n(C(C)C)c(=O)c4ccc(C(=O)NC(C)C)cc4n3c2=O)cc1,i
